In PubChem BioAssay AID2685 (National Center for Advancing Translational Sciences (NCATS), 2010):
In all, about 320,000 compounds went through this assay and about 2,100 (0.66%) were called active. Not shown: some 53% with an inconclusive outcome. The call rests on the fitted dose curve; in most records, active means well fitted inhibition curve with a large enough effect in the signal ratio, with a control signal flat (not every such curve was filed as active); inconclusive means small, poorly fitted or top-dose-only effect, or effect the other way, or a change in a side signal; inactive means flat fitted curve, though single readings scatter; the % refers to the signal ratio. The list comes from a sample in which actives are over-represented; it also holds similar structures and randomly drawn compounds.

experiment: qHTS Assay for Lipid Storage Modulators in Drosophila S3 Cells; conditions: BODIPY lipid droplet fluorescence, 18-24 h, cells fed with added oleic acid; cell number change: measured here: cell count max response; series mostly up to 46.1 µM; lipid storage change, negative = inhibition: at the top concentration;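 on cell number change: cells counted by Cell Tracker Red CMTPX staining in the red channel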; on lipid storage change, negative = inhibition: on the % scale 0 is the no-effect control and ±100 the full control effect
Text: NIH Molecular Libraries Probe Production Centers Network [MLPCN] NIH Chemical Genomics Center [NCGC] MLPCN Grant: 1 R03 MH085686-01 Assay Submitter (PI): Beller, Mathias; Max-Planck-Institut fur Biophysikalische Chemie NCGC Assay Overview: Storing lipids as a reservoir for energy or the anabolism of elementary metabolites is a common feature of probably all cells and is conserved from bacteria to humans. The universal cellular lipid storage organelle is the so-called lipid storage droplet (LD). Although ubiquitous, LDs share a simple structure composed of a hydrophobic core that harbors the storage lipids, which is shielded by a droplet-specific phospholipid monolayer to which proteins are attached. The current model of LD biogenesis involves an incorporation of the lipid core into the membrane leaflets of the endoplasmic reticulum (ER) followed by a subsequent budding-like maturation of a LD, which ultimately pinches off. Once released, LD volume can increase by localized lipogenesis or fusion of existing droplet. Storage lipids are re-mobilized enzymatically by lipase activity. Lipase regulation in the adipocyte is heavily studied and involves multiple components including catecholamine signaling, the LD-associated proteins Perilipin and comparative gene identification (CGI-58) and at least two lipases named hormone sensitive lipase (HSL) and adipocyte triglyceride lipase (ATGL). LD regulation outside of the adipocyte is poorly understood and only few components are known. However, there is an urgent need to learn more about ectopic fat depots as mislocalized storage of lipids, for example in the liver or muscle, is an eminent health problem associated with insulin resistance or the metabolic syndrome. We developed a laser-scanning cytometer assay to enable 1,536-well screening and combined the results of the small molecules screen with an RNAi database based on lipid storage.
Triacsin C (Sigma-Aldrich T-4540), an inhibitor of long-chain fatty acyl CoA synthetase that blocks synthesis of triglycerides, was used as a positive control for lipid under-storage. A total of 23 nL of compound solution of different concentrations were transferred to the assay plates using a Kalypsys pin tool equipped with a 1,536-pin array containing 10-nL slotted pins (FP1S10, 0.457-mm diameter, 50.8 mm long; V&P Scientific). One microliter of oleic acid (400 uM) was added, and the plate was lidded with stainless steel rubber gasket lined lids containing pinholes. […] Fluorescence was detected by excitation of the fluorophores with a 488-nm laser on an Acumen Explorer (TTP Lab Tech). The total intensity in channel 2 (500-530 nm) reflected lipid droplet accumulation. Cells were detected using channel 3 (575-640 nm) with 5-um width and 100-um depth filters. The ratio of the number of objects in PMT channel 2 over the number of objects in PMT channel 3 was also calculated. Percent activity was computed relative to an internal control (100% inhibited lipid droplet deposition due to the presence of 20 uM Triacsin C), which was added to 32 wells/plate.
Potency means the concentration at half of the fitted maximal effect.

Compound	Potency	cell number change	lipid storage change, negative = inhibition	outcome
CCCCN(C(=O)c1nn(C)c(=O)c2ccccc12)c1c(N)n(CC(C)C)c(=O)[nH]c1=O		3.88%	6.7% (inactive)	
Cc1cc(C)c2[nH]c(=O)c(CN(C(=O)C3CCCO3)C3CCCC3)cc2c1 (stereo not given)		9.83%	3.45% (inactive)	
CCN(CC)C(=O)c1ccc(-c2cccs2)s1		3.13%	6.69% (inactive)	
O=C(CSc1ccc(C(F)(F)F)cc1[N+](=O)[O-])N1CCOCC1		-7.3%		inactive
CCOC(=O)c1oc2ccccc2c1COC(=O)CNC(=O)c1ccccc1		-8.09%	-1.38% (inactive)	
COc1ccccc1CCC(=O)Nc1cccc(S(=O)(=O)N2CCOCC2)c1		12.7%		inactive
Cc1ccc(Nc2cnn(C34CC5CC(CC(CC(=O)O)(C5)C3)C4)c(=O)c2Cl)c(Cl)c1		5.36%	2.44% (inactive)	
COC(=O)COc1ccc(NC(=O)Cn2nc(-c3ccccc3)c3ccccc3c2=O)cc1		0.0736%	-8.81% (inactive)	
O=C(NCCc1ccc(F)cc1)Nc1ccc([N+](=O)[O-])cc1	13 µM (active)	18.2%		
O=C(O)c1cccc(S(=O)(=O)Nc2ccc3oc(=O)sc3c2)c1		4.14%	-2.72% (inactive)	
COc1cccc2cc(C(=O)NCCc3ccccc3)c(=O)oc12		4.66%	6.67% (inactive)	
CCOc1ccc2oc(C(=O)OCC(=O)NC3CCCCC3)c(C)c2c1		-21.4%		inactive
O=C(O)c1ccc(CNC(=O)c2ccc(S(=O)(=O)N3CCCCC3)cc2)cc1		-13.8%	18.3% (inactive)	
O=C(Nc1ccc(F)cc1)c1cccc(N2C(=O)C3C4C=CC(C4)C3C2=O)c1 (stereo not given)		-17.9%	-23.4% (inactive)	
COc1ccc(CNC2c3ccccc3-c3ccccc32)cc1OC	3.66 µM (active)	14.9%		
CCC1CCCCN1CCCNC(=O)CCC(=O)N1CCOc2ccccc21 (stereo not given)		10.7%		inactive
CCCN1C(=O)S/C(=C\c2ccc(N3CCOCC3)cc2C)C1=O		-13.4%	-5.29% (inactive)	
COc1ccc(CC(=O)Nc2cccc(S(=O)(=O)N3CCCCCC3)c2)cc1OC	20.6 µM (active)	-6.09%		
CCCCCCCCCCOC(=O)C[N+](C)(C)C/C=C(/C)Cl	2.06 µM (active)	-24.8%		
O=C(NCCCN1CCOCC1)c1ccc2ccccc2c1				inactive [at 0.0737 µM]
Cc1ccc(S(N)(=O)=O)c(C)c1-n1cnnn1		3.24%	3.06% (inactive)	
O=C(Nc1ccc2c(c1)OCCO2)c1ccc(Cl)cc1Cl		-12.4%		inactive

Compound	Potency	cell number change	lipid storage change, negative = inhibition	outcome
COc1ccccc1NC(=O)Nc1cccc(NC(C)=O)c1		-3.02%	-4.12% (inactive)	
CC(=O)c1ccc(NC(=O)CCNS(=O)(=O)c2cccc3nonc23)cc1	23.1 µM (active)			
Cc1ccc(C2=NOC(=O)/C2=C\C=C\c2ccccc2)cc1	4.61 µM (active)	-25.2%		
CCc1nc(SCC(=O)NCc2ccccc2)c2c(=O)n(C)c(=O)n(C)c2n1			25.2% (inactive)	
CC(=O)Nc1ccc(NC(=O)COC(=O)/C=C/c2ccc3c(c2)OCO3)cc1	5.17 µM (active)	-1.06%		
CCOC(=O)C1=C(C)NC(C)=C(C(=O)OCC)C1C		8.56%	15.9% (inactive)	
CN(C)S(=O)(=O)c1ccc(NC(=O)C2CC(=O)N(Cc3ccccc3)C2)cc1 (stereo not given)		-10.9%	0.189% (inactive)	
COc1ccc(NC(=O)Cn2ccc3c(OC)cccc3c2=O)cc1		0.407%	0.623% (inactive)	
Cc1cc(C(=O)Nc2ccc3c(c2)OCCO3)ccc1[N+](=O)[O-]		0.293%	-9.88% (inactive)	
O=C(COC(=O)C1CCCN1C(=O)c1cccs1)Nc1ccc2c(c1)OCO2 (stereo not given)		11.1%	17.5% (inactive)	
COC(C#CCCN(C)C)(c1ccccc1)c1ccccc1		-1.59%	14.8% (inactive)	
CC12COC3(C(=O)Nc4nccs4)CC1CCC32C (stereo not given)		20.9%	-0.803% (inactive)	
Cc1ccccc1-n1c(C)n[nH]c1=S		1.24%	3.14% (inactive)	
CC1=[N+]([O-])C(C)(C)CC(C)(C)c2ccccc21	25.9 µM (active)	-21.9%		
COCCCNC(=O)c1c(-c2ccccc2)noc1C		19.6%	9.31% (inactive)	
CN(C)c1ccc(/C=C2\C(=N)N3C(=NC2=O)Sc2cc(S(C)(=O)=O)ccc23)cc1	5.8 µM (active)	29.8%		
COc1cc(COC(=O)c2cnc(C)cn2)c(OC)cc1Br	0.517 µM (active)	4.62%		
COc1cc(=O)[nH]c(SC(C)C(=O)Nc2nc3c(s2)CCCC3)n1 (stereo not given)		7.98%		inactive
Cc1onc(-c2ccccc2Cl)c1C(=O)NCc1ccc(N2CCCC2=O)cc1		-1.75%	4.57% (inactive)	
CCOc1ccc(NC(=O)CCS(=O)(=O)c2ccc(C)cc2)cc1		9.92%	-5.54% (inactive)	
CC(NC(=O)COC(=O)CNC(=O)c1ccc(-c2ccccc2)cc1)c1ccccc1 (stereo not given)		0.973%	1.51% (inactive)	
Cc1cnc(C(=O)N2CCCC(C(=O)c3cccc(OC(C)C)c3)C2)cn1 (stereo not given)		-12.5%	2.98% (inactive)	
